From PubChem BioAssay (NCATS) come the findings set out here.

Each structure is given as a SMILES string. Values joined by “and” are separate entries in the source; they are usually repeats but may differ in a detail not shown here. Equal values may be shown once. Records with an inconclusive call do not appear. Active and inactive are the calls of the source. Unless noted, calls come from the whole dose curve; as a rule, active = well fitted curve in the direction sought with a large enough effect; inconclusive = small, poorly fitted or top-dose-only effect, or another doubt; inactive = no such curve, though single readings can be large; an effect the other way counts as inactive or inconclusive.

Test [1] concerns the target Alpha-galactosidase A (Homo sapiens) (UniProt P06280). Kind of test: Counterscreen for Glucocerebrosidase Inhibitors: qHTS Assay for Human alpha-Galactosidase at pH 4.5 (AID 992). Note: 0% is about no effect. The gist of the method: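 Read-out is 4-methylumbelliferone fluorescence (365 nm excitation, 440 nm emission) after a pH 10 NaOH/glycine stop. Reactions held 2 nM enzyme and 80 uM substrate at pH 4.5 for 20 min at room temperature.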

Test [2] can be described thus: Validation of Assay for Modulators of Lamin A Splicing (AID 1459; active = well fitted curve in the direction sought with a large enough effect in the signal ratio; the % refers to the signal ratio;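 note: cells exposed to compound for two days before reading; 0% is about no effect; ratio rise marks activators and ratio drop marks inhibitors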). The gist of the method:
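S3 HeLa cells stably expressing a lamin A-EGFP splicing minigene and DsRed2 were seeded at 600 cells/well in Opti-MEM with 2% FBS, pin-dosed, and incubated 48 hrs at 37 °C, 5% CO2. Laser-scanning cytometry (488 nm) gave GFP/RFP total intensity ratio.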

Test [3] in a line: qHTS Assay for Lipid Storage Modulators (AID 1519; calls by dose curve; for activity change, negative = inhibition: % is set by controls: 0 for no effect and ±100 for the full control effect). The following applies: Drosophila S3 cells, BODIPY lipid droplet/cell ratio, laser cytometry, cells loaded with oleic acid. The gist of the method: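 Cells seeded at 5,000 per well were treated with compounds over a concentration series and loaded with oleic acid (400 uM, as added). Lipid droplet fluorescence (488 nm excitation, 500-530 nm channel) was read by laser-scanning cytometry and normalized to 20 uM Triacsin C.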

The target of test [4] is Endonuclease 4 (Escherichia coli (strain K12)) (UniProt P0A6C1). Put plainly: Counterscreen for APE1 Inhibitors: qHTS Validation Assay for Inhibitors of Endonuclease IV (AID 1708). Note: % is set by controls: 0 for no effect and ±100 for the full control effect. The gist of the method: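 qHTS concentration-response format; LOPAC1280 tested under APE1-screen conditions. 2 nM enzyme, 15 min compound preincubation at RT, then 50 nM TAMRA/BHQ-2 abasic substrate; kinetic fluorescence read, three reads at 60 s intervals.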

For test [5], the target named is alpha-glucosidase (Oryza sativa, rice) (UniProt Q653V4). Put plainly: Counterscreen for Glucocerebrosidase Inhibitors: qHTS Assay for Rice alpha-Glucosidase at pH 5.0 (AID 997).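 Note: 0% = full activity with enzyme and -100% = basal without enzyme.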 Summed up:
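Rice alpha-glucosidase (4 nM final) with 400 uM 4-methylumbelliferyl-alpha-D-glucopyranoside in citrate buffer pH 5.0, 20 min at room temperature, stopped at pH 10; fluorescence 365/440 nm, compounds 0.7 nM–77 uM, AC50 from Hill fits.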

Test [6] addresses DNA repair nuclease/redox regulator APEX1 (Homo sapiens) (UniProt P27695). Put plainly: qHTS Validation Assay for Inhibitors of the Human Apurinic/apyrimidinic Endonuclease 1 (APE1) (AID 1705;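 note: TAMRA fluorescence gain over two minutes as APE1 cuts a quenched THF abasic duplex; % is set by controls: 0 for no effect and ±100 for the full control effect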). Summed up: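 Human APE1 was preincubated with compound for 15 min at room temperature, then 50 nM (final) THF-abasic double-stranded DNA substrate bearing 5'-TAMRA and 3'-BHQ-2 was added. Incision-driven fluorescence rise (ex 525/em 598 nm) was read kinetically.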

The nature of test [7]: Counterscreen for APE1 Inhibitors: Fluorescent Dye Displacement Validation Assay (AID 1707).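 Note: plate controls were ThO with dsDNA and no compound for no effect and ThO without dsDNA for full effect.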 The gist of the method:
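ThO 250 nM + dsDNA 50 nM (THF abasic site, 5'-TAMRA), Tris-HCl pH7.5/50mM NaCl/2 mM MgCl2/0.01% Tween-20; compounds pin-transferred; ex 480/em 540 nm endpoint. Neutral = no compound; no-DNA ThO wells = negative control.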

The nature of test [8]: Cell Viability - LYMP2-006 (AID 978). Note: % is set by controls: 0 for no effect and ±100 for the full control effect; nearly all actives have a fitted effect of over 60% in size. The gist of the method:
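Human lymphoblastoid cells, 2500 per well, were preincubated 5 hr at 37 C, then exposed to compounds for 24 hr at 37 C in complete medium. Viability was read as intracellular ATP by CellTiter-Glo luminescence; AC50 from Hill-equation fits of qHTS concentration-response data.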

Test [9] can be described thus: Cell Viability - LYMP2-007 (AID 979).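 Note: cells exposed to compound for 24 h before reading; 0% = DMSO only and the negative end = 92 µM tetraoctylammonium bromide; nearly all actives have a fitted effect of over 60% in size.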 Summed up:
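Human lymphoblastoid LYMP2-007 cells (2500/well) preincubated 5 h at 37 C, then treated 24 h at 37 C in complete medium. Viability by CellTiter-Glo ATP luminescence after 30 min at room temperature; AC50 from Hill fits.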

Test [10] in a line: Cell Viability - LYMP2-008 (AID 980). Note: % is set by controls: 0 for no effect and ±100 for the full control effect; nearly all actives have a fitted effect of over 60% in size. The gist of the method: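 LYMP2-008 lymphoblastoid cells (2500/well) plated 5 h, then treated 24 h at 37 C in complete medium. Viability read as intracellular ATP by CellTiter-Glo luminescence after 30 min at room temperature; AC50 from Hill fits.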
The nature of test [11]: Cell Viability - LYMP2-012 (AID 982).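 Note: cellular ATP by luciferase luminescence where a drop means cytotoxicity; cells exposed to compound for one day before reading; 0% = DMSO only and full loss = 92 µM tetraoctylammonium bromide; nearly all actives have a fitted effect of over 55% in size.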
A short description of test [12]: Cell Viability - LYMP2-014 (AID 983).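 Note: plate controls were DMSO only for no effect and 92 µM tetraoctylammonium bromide for full effect; nearly all actives have a fitted effect of over 50% in size.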 Summed up:
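LYMP2-014 human lymphoblastoid cells, 2500/well, treated 24 h at 37 C in complete medium; viability by CellTiter-Glo ATP luminescence after 30 min at room temperature. AC50 from Hill fits of qHTS concentration-response; tetraoctylammonium bromide positive control.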

A short description of test [13]: Cell Viability - LYMP2-016 (AID 984). Note: % is set by controls: 0 for no effect and ±100 for the full control effect; nearly all actives have a fitted effect of over 55% in size. The gist of the method: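 Human lymphoblastoid cells (LYMP2-016), 2500/well in complete medium, preincubated 5 hr at 37 C, then compound-treated 24 hr at 37 C. Intracellular ATP read by CellTiter-Glo luminescence after 30 min at room temperature; AC50 from Hill-equation concentration-response fits.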
A short description of test [14]: Cell Viability - LYMP2-018 (AID 985).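 Note: compound exposure lasted 24 hr at 37 °C; plate controls were DMSO only for no effect and tetraoctylammonium bromide at 92 µM for full effect; nearly all actives have a fitted effect of over 50% in size.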 Summed up:
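Human lymphoblastoid LYMP2-018 cells, 2500/well, settled 5 hr at 37 C then exposed to compound 24 hr at 37 C; intracellular ATP measured by CellTiter-Glo luminescence. AC50 from Hill-equation concentration-response fits.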

The nature of test [15]: Cell Viability - LYMP2-020 (AID 986).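 Note: plate controls were DMSO only for no effect and tetraoctylammonium bromide at 92 µM for full effect; nearly all actives have a fitted effect of over 55% in size.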 Summed up: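 Human lymphoblastoid LYMP2-020 cells (2500/well) preincubated 5 h at 37 C, then treated 24 h at 37 C. Viability measured as intracellular ATP by CellTiter-Glo luminescence after 30 min at room temperature; AC50 from Hill fits.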
The nature of test [16]: Cell Viability - LYMP2-022 (AID 987).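 Note: 0% = DMSO alone and full effect = tetraoctylammonium bromide at 92 µM; nearly all actives have a fitted effect of over 55% in size.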 The gist of the method: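 LYMP2-022 lymphoblastoid cells (2500/well, complete medium) were treated with compounds for 24 hours at 37 C; intracellular ATP was then read by CellTiter-Glo luminescence after 30 min at room temperature. AC50 values were derived from Hill-equation fits.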
Test [17] in a line: Cell Viability - LYMP2-024 (AID 988).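 Note: plate controls were DMSO only for no effect and 92 µM tetraoctylammonium bromide for full effect; nearly all actives have a fitted effect of over 60% in size.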 Summed up: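 Human lymphoblastoid LYMP2-024 cells (2500/well) rested 5 hr, then treated with compound for 24 hr at 37 C in complete medium. Viability was measured as intracellular ATP by CellTiter-Glo luminescence. AC50 values came from Hill-equation fits.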
A short description of test [18]: Cell Viability - LYMP2-026 (AID 989). Note: % is set by controls: 0 for no effect and ±100 for the full control effect; nearly all actives have a fitted effect of over 50% in size. The gist of the method:
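Human lymphoblastoid LYMP2-026 cells, 2500/well, exposed to compound 24 h at 37 C in complete medium. Viability as intracellular ATP by CellTiter-Glo luminescence; AC50 from Hill fits of qHTS concentration-response.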

The nature of test [19]: Cell Viability - LYMP1-002 - Assay at 24 hr (AID 993). Note: % is set by controls: 0 for no effect and ±100 for the full control effect. The gist of the method: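 Human lymphoblastoid LYMP1-002 cells (2500/well) treated 24 h at 37 °C; viability as intracellular ATP by CellTiter-Glo luminescence. Tetraoctylammonium bromide as positive control; AC50 from Hill-equation fits of qHTS concentration-response.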
Test [20] is described as follows: Cell Viability - LYMP1-002 - Assay at 40 hr (AID 994). The gist of the method:
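LYMP1-002 human lymphoblastoid cells (2500/well, complete medium) were treated with compounds for 40 hr at 37 C. Intracellular ATP was measured by CellTiter-Glo luminescence, and AC50 values came from Hill-equation fits of concentration-response data; tetraoctylammonium bromide was the positive control.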

The mark [21] stands for this setting: measured here: cell count channel max response.
Setting [22] is: measured here: lipid channel max response.

Chain of DNA repair nuclease/redox regulator APEX1 (Homo sapiens) (P27695 whole entry, looked up): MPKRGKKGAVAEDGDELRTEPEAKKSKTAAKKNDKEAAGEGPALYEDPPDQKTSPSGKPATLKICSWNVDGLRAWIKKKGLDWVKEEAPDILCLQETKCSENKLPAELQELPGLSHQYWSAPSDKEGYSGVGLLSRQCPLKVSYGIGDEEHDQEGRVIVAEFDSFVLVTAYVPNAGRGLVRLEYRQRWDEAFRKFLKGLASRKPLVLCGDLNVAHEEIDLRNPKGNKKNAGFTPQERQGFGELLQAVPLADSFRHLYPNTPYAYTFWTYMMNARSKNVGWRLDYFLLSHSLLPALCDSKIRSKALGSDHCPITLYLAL
Chain of Alpha-galactosidase A (Homo sapiens) (P06280 whole entry, looked up): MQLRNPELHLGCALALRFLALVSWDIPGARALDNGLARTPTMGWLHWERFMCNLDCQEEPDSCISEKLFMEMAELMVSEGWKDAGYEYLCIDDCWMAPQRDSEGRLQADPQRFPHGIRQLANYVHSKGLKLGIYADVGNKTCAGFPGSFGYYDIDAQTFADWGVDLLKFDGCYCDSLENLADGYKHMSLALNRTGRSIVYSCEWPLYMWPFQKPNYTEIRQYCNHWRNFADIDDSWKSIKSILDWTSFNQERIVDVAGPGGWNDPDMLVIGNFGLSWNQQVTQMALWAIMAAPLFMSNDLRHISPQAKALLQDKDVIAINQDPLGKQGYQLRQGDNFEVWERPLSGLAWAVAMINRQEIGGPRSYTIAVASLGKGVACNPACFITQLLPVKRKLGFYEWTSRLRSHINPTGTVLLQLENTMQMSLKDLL

As to `CCOC(=O)Nc1ccc(NCc2ccc(F)cc2)nc1N`, the outcome in test [1] and in test [2] was inactive. For the same compound, in test [3] (at 57.5 µM (top of the series)), the activity change, negative = inhibition is 0.206% (inactive). In addition, the figures for the max response in test [3] (setting [21]) and in test [3] (setting [22]) were 49% and 49.4%, respectively. In addition, the Potency entry in [4] is “inactive”.
Turning to `O=C1N(c2ccccc2)c2ccccc2C1(Cc1ccncc1)Cc1ccncc1`, the call in test [1], in test [5] and in [2] was inactive. For the same compound, in test [4], the Potency result was “inactive”.
Take `CC(CCc1ccc(O)cc1)NCCc1ccc(O)c(O)c1` (stereo not given): the outcome in test [2] was inactive. Also, the Potency entry in [4] was “inactive”.
Turning to `NC(CO)C(=O)NNCc1ccc(O)c(O)c1O` (stereo not given), in test [2], the outcome was inactive. In [3] (at 57.5 µM (top of the series)), the activity change, negative = inhibition is 13.3% (inactive). For the same compound, the max response in test [3] (setting [21]) amounted to 25.8%; in [3] (setting [22]) it was 46.4%. The Potency entry in test [6], in test [7] and in test [4] was “inactive” in each case.
Consider `CCOC(=O)C(C)(C)Oc1ccc(Cl)cc1`, for which the outcome in test [1] and in test [2] was inactive. Further, the Potency result in test [6] and in test [4] was “inactive” each time.
Turning to `N[C@@H](Cc1c[nH]c2ccc(O)cc12)C(=O)O`, the call in test [8], in test [9], in test [10], in test [11], in [12] and in test [13] was inactive. Further, the call in test [14], in test [15], in test [16], in test [17], in test [18] and in [1] was inactive. Also, the compound was classed as inactive in [19], in test [5] and in [2]. For the same compound, the Potency entry in test [20] and in test [4] was “inactive” throughout.
`NCCCCCC(=O)O`: the outcome in test [1] and in [5] was inactive. Also, the activity change, negative = inhibition was -1.59% (inactive) in test [3] (at 25.7 µM (top of the series)); 7.83% (inactive) and -0.624% (inactive) in [3] (at 57.5 µM (top of the series)). Moreover, the max response was -1.8% and 21.2% and -62.4% in [3] (setting [21]); -4.61% and 34.1% and -65.3% in test [3] (setting [22]). In addition, the Potency entry in [6], in [7] and in test [4] was “inactive” in each case.
For `NCCc1cnc[nH]1`, the compound was called inactive in test [1], in test [5] and in test [2]. The Potency result in [6], in test [7] and in test [4] was “inactive” throughout.
